Measurements: ChEMBL document CHEMBL3988442, “University of Dundee, Small-Polar-MMV Screening Library” (2021)
The campaign covered roughly 48,000 compounds. About 13,000 (27%) showed an effect of 50% or more. The list shows a part of the results.

System: Wolbachia pipientis
Assay: Anti-Wolbachia Cell-Based Screen
Type: functional
Parameters: scale not given: in the data most compounds retested in dose-response had high values
Conditions: 5 µM

Row | Compound | Percent Effect
1 | CC(=O)NCC(=O)N1Cc2ccnn2CC(COCCN(C)C)C1 (stereo not drawn) | -1.622%
2 | Cc1nc2cc(C3CCCCN3C(=O)C3CC3)nn2c(O)c1C (stereo not drawn) | 136.9%
3 | O=C(CC1CCCC1)NCCn1nc2ccccn2c1=O | 2.754%
4 | N#Cc1cc(F)ccc1NCC1CCN(S(=O)(=O)C(F)F)CC1 | -12.01%
5 | CCOCc1ccc(CNc2cncc(-n3cccn3)n2)cc1 | 106.2%
6 | CC(NC(=O)Nc1nccs1)c1cccnc1 (stereo not drawn) | -1.338%
7 | Cc1nc(C)n(CC2CCCN(CCCc3ccccc3)C2)n1 (stereo not drawn) | 82.12%
8 | Cc1ccc(N2C[C@H]3CCC[C@@]3(COc3cccnc3)C2)nn1.O=C(O)C(F)(F)F.O=C(O)C(F)(F)F | -0.008691%
9 | CN(CCCc1nccn1C)C(=O)C1COc2ccccc2C1 (stereo not drawn) | -14.96%
10 | CC(NC(=O)c1cccc[n+]1[O-])c1ccc2c(c1)CCC(=O)N2 (stereo not drawn) | -1.39%
11 | Cc1cccc(-c2noc(CN3CCn4c(nnc4C4CC4)C3)n2)c1 | -14.41%
12 | COCC(=O)N1CCN(c2cc(-n3cccc3)nc(C)n2)CC1 | -19%
13 | COc1ccc(OC)c(C(O)CN2CC(n3cccn3)C2)c1 (stereo not drawn) | -4.387%
14 | Cc1occc1C(=O)NCC1OCCc2cn(C)nc21.O=C(O)C(F)(F)F (stereo not drawn) | 115.2%
15 | CCc1ccc(CN2CCN(C)C3(CCC(=O)N(CC4CC4)CC3)C2)o1 (stereo not drawn) | 1.557%
16 | O=C(Nc1ccc(-c2ccccc2)cn1)C1CCN(C(=O)C2CC2)CC1 | 26.94%
17 | O=C(O)C(F)(F)F.O=C1CC[C@@H]2[C@@H](CCN2C(=O)c2ccsc2)N1Cc1ccncc1 | -34.69%
18 | CNC(=O)C1CCCN(C(=O)NCCC2Cc3ccccc3C2)C1 (stereo not drawn) | -25.4%
19 | Cc1nc(C(C)(C)C)sc1C(=O)NCCn1cccn1 | 3.617%
20 | Cc1nc(CN2C[C@@H]3CCCO[C@@H]3[C@H](N(C)C(C)C)C2)cs1.O=C(O)C(F)(F)F.O=C(O)C(F)(F)F | -4.847%
21 | N#Cc1cccc(S(=O)(=O)CCN2CCOC2=O)c1 | -9.929%
22 | CN(C)C(=O)c1ccccc1NC(=O)N(C)Cc1ccccc1O | -13.22%
23 | O=C(Nc1nncs1)N1CCCN(C2CCCC2)CC1 | -1.803%
24 | CCC(CN1CCN(C)CC1)NC(=O)C1(c2cccc(F)c2)CC1.O=C(O)CC(O)(CC(=O)O)C(=O)O (stereo not drawn) | 126%
25 | CCS(=O)(=O)N1CCN(C(C)c2ncc(-c3ccccc3)o2)CC1 (stereo not drawn) | 106.9%

Row | Compound | Percent Effect
26 | CN(C)Cc1ccc(C2CCCCN2C(=O)c2cccnn2)cc1 (stereo not drawn) | -5.621%
27 | Cc1ccc2nc(C)c(C)c(C(=O)NCCCn3ccnn3)c2c1 | -15.24%
28 | CCOc1cc([C@H]2N[C@@H](c3nc(C)cs3)Cc3ccsc32)ccc1OC | 131.4%
29 | COc1ccc(NC(=O)N2CCN(c3ncccn3)CC2)cn1 | 4.438%
30 | COc1ccc(C(=O)Nc2ccccc2-c2ccc(=O)n(C)n2)nn1 | -4.369%
31 | CCn1cc(Cn2cc(Cl)c(N)n2)c(C)n1 | 11.61%
32 | COCCN(C)C[C@@H]1CN(C(=O)c2ccc(OC)c(F)c2)C[C@@H]1CO | 94.27%
33 | CS(=O)(=O)N1CCCn2nc(CNc3cc(C#N)ccn3)cc2C1 | 9.255%
34 | CNC(=O)c1cccc(CN2CCN(c3ccncc3)CC2)c1 | 83.93%
35 | CC(C)(C)c1cn2nc(N3CCCC3Cn3cccn3)sc2n1 (stereo not drawn) | 7.986%
36 | COc1ccc(CN2C[C@H]3CC[C@](O)(c4ccc(C)cn4)[C@H]3C2)c(F)c1.O=C(O)CC(O)(CC(=O)O)C(=O)O | -13.42%
37 | CCN(Cc1noc(CC(C)C)n1)Cc1ncccc1C(=O)O | 0.41%
38 | O=C(O)C(F)(F)F.O=C([C@H]1C[C@H]2OCC[C@H]2N(CC2CCOCC2)C1)N1CCCC1 | 10.32%
39 | COc1ccc2cc(C3CN(C(=O)N(C)C)CCO3)ccc2c1 (stereo not drawn) | 8.393%
40 | Cc1ccoc1C(=O)N1CCC(n2cc(-c3ccsc3)nn2)CC1 | -24.55%
41 | CCN1C(=O)C2(CCOCC2)c2cc(NC(=O)c3ccco3)ccc21 | 4.939%
42 | COCCCN(Cc1cnc(C2CCCCC2)nc1)C1CCN(C)CC1 | 105.2%
43 | CN(C)CC(C)(O)CNC(=O)Nc1sc2ccccc2c1Cl (stereo not drawn) | 1.378%
44 | COCC(=O)NCCc1ccc(I)s1 | -6.07%
45 | CCOC1COC2(CCN(c3ccccn3)CC2)C1.O=C(O)C(F)(F)F (stereo not drawn) | 106.9%
46 | CC(C)c1csc(C2CCCN(C(=O)c3ncccn3)C2)n1 (stereo not drawn) | 1.009%
47 | Cc1cc(CC(C)NC(=O)COc2ccc(F)cc2F)[nH]n1 (stereo not drawn) | 17.04%
48 | C[C@@H]1CN(C(=O)c2ccc(C#N)nc2)C[C@@]1(O)C1CC1 | -20.15%
49 | CO[C@@H]1CN(c2ccccc2)S(=O)(=O)[C@@]12CCN(C)C2 | 121.6%
50 | CC(=O)N1C[C@H]2CNC[C@@]2(C(=O)NCCOc2ccccc2F)C1 | -24.48%

Row | Compound | Percent Effect
51 | CC(C)NC(=O)N1CCC2(CCCO2)C1 (stereo not drawn) | 5.792%
52 | O=C(c1ccc(F)c(Cl)c1)N1C[C@@H]2CC[C@H](C1)N(Cc1ccccc1)C2 | 2.522%
53 | O=C(O)C(F)(F)F.O=C(O)C(F)(F)F.O[C@H]1CCN(Cc2ccoc2)[C@H]1Cc1cccnc1 | -11.6%
54 | O=S(=O)(Nc1cnc(N2CCCC2)nc1)c1ccc(F)cc1F | 5.953%
55 | CCOCC1CCN(C(=O)C(c2c(F)cccc2F)N(C)C)CC1 (stereo not drawn) | -13.66%
56 | c1cc2n(n1)CC(CNCc1ccc(OC3CCCC3)nc1)CN2 (stereo not drawn) | 90.58%
57 | CCN(Cc1ccoc1)C(=O)NC1CCN(CC2CC2)C1 (stereo not drawn) | -6.123%
58 | c1ccc(CCCn2cc(-c3nc(CN4CCOCC4)no3)nn2)cc1 | -30.42%
59 | Cc1cc(N2CCOC(C(F)(F)F)C2)nc(-c2ccccc2O)n1 (stereo not drawn) | 0.367%
60 | CC(C)(C)CC(=O)N1CCCC2(CC(C(=O)Nc3ccccc3)=NO2)C1 (stereo not drawn) | 98.19%
61 | CCN1CCCC1CN(CCN(C)C)S(=O)(=O)c1cccc(C#N)c1 (stereo not drawn) | -13.07%
62 | O=C(NCCCn1cccn1)N1CCCC1c1ccncc1 (stereo not drawn) | 20.68%
63 | CCn1cc(NC(=O)CN2CCC(Oc3ccc(F)cc3)CC2)c(C)n1.Cl | 113.2%
64 | COc1ccccc1C(=O)Nc1ccc(OC2CCN(C)CC2)cc1 | -27.65%
65 | CC(=O)N1CCCN(C(=O)NCCNc2cnccn2)CC1 | 106.7%
66 | O=C(NCC1CC1)c1cc(C2CC2)nc2onc(C3CCCNC3)c12 (stereo not drawn) | 103.5%
67 | COC(=O)NC1(C(=O)Nc2ccc(-c3ncc[nH]3)cc2)CCCC1 | 5.421%
68 | CC(C)N(C)C(=O)Cn1ncc(N(C)CCc2ccccc2)cc1=O | -17.71%
69 | c1cc(CCN2CCC(NCc3ccsc3)CC2)ccn1 | -8.408%
70 | CC(C)COC(C)C(=O)NCc1ccc(Cn2ccnc2)cc1 (stereo not drawn) | 0.5486%
71 | COCCO[C@H]1CCN(c2cc(OC)ncn2)[C@H]1Cc1ccncc1 | -8.224%
72 | CN(c1ncccc1CNC(=O)c1cscn1)C1CCCCC1 | -0.9499%
73 | Cc1nn(C)c(C)c1CN(C)C(=O)c1cccc(CCC(C)(C)O)c1 | -10.94%
74 | CC(=O)Nc1nc(C(=O)NC(C)c2ccncc2)cs1 (stereo not drawn) | -2.068%
75 | CCCC(NC(=O)c1cnccn1)c1nnc2ccccn12 (stereo not drawn) | 41.87%

Row | Compound | Percent Effect
76 | COc1c(C2CCCN2C(=O)c2cnc[nH]2)c(C)nn1C (stereo not drawn) | 99.16%
77 | OCCC1CN(c2ncnc3[nH]cnc23)CCN1Cc1ccccc1 (stereo not drawn) | -15.48%
78 | Cc1ccc(N2CCC(C(O)c3cccs3)CC2)nn1 (stereo not drawn) | 12.98%
79 | CC(=O)NC[C@]1(O)CCN(C(=O)c2ccc(C)c(F)c2)C[C@H]1O | 111.8%
80 | Cc1nn(C)c(C)c1CC(=O)NCC1(C(N)=O)CCOCC1 | 121.1%
81 | CCN(c1ccccc1)S(=O)(=O)c1cc(C(=O)O)cc2c1CCC2 | 1.015%
82 | CCNc1cc2c(nn1)CCN(C(=O)c1ccc(NC3CC3)nc1)C2 | 18.68%
83 | Cn1cnc2c1CCN(C(C(=O)N1CCCCC1)c1ccccc1)C2 (stereo not drawn) | 18.33%
84 | Clc1ccccc1C1(c2ccnc(CC3CC3)n2)CCNCC1 | 5.526%
85 | CCN(Cc1ccccc1Cl)Cn1nc(C)c2c(C)onc2c1=O | 88.73%
86 | COC[C@]12COC[C@H]1CN(C(=O)C1CC(F)(F)C1)C2 | -2.486%
87 | COCC1c2nnn(C)c2CCN1C(=O)Cc1ccc2c(c1)OCO2 (stereo not drawn) | 20.75%
88 | O=S1(=O)NC2(CCCN(CCc3ccccc3)C2)COc2ccccc21 (stereo not drawn) | 103.7%
89 | C1Cc2nc(CCNc3nc(C4CC4)nc4c3CCNCC4)sc2C1 | 0.8801%
90 | CNc1ncc(C(=O)N2CCCC(CO)(CCCOC)C2)cn1 (stereo not drawn) | -3.097%
91 | CCN(Cc1cc(Cl)ccc1OC)Cc1ncnn1CC | 0.2011%
92 | COc1ccc(CN2C[C@@H](CN(C)C)[C@@H](CO)C2)cc1OC | 17.76%
93 | CC(C)(C)c1cnc(CNCC2CCCN2c2cccnn2)o1 (stereo not drawn) | 10.11%
94 | O=C(O)C(F)(F)F.O=C(O)C(F)(F)F.c1cc(C2CC2)n2cnc(C3CN(Cc4ccncc4)CCO3)c2c1 (stereo not drawn) | 5.365%
95 | CCN(Cc1csc(CS(C)(=O)=O)n1)c1cccc(CO)c1 | 6.548%
96 | O=C(O)C(F)(F)F.O=C1CC[C@H]2[C@H](CCN2c2ncc(F)cn2)N1c1ccccc1 | 111.8%
97 | CC1(C)CN(C(=O)CCc2nc(-c3ccncc3)no2)CCO1 | 17.48%
98 | CC(C)CN1CCN(C(=O)Nc2cc(C(F)(F)F)c[nH]c2=O)CC1 | -8.263%
